Data from article PMC5540273 (PLoS ONE, 2017).
Like-named read-outs stand apart in the source and are kept apart here.

Experiments:
NEK11 = details: concentration: 1 μM, replicates: in singlicate; n = 1
NEK1 = details: concentration: 1 μM, replicates: in singlicate; n = 1
NEK2 = details: concentration: 1 μM, replicates: in singlicate; n = 1
NEK3 = details: concentration: 1 μM, replicates: in singlicate; n = 1
NEK4 = details: concentration: 1 μM, replicates: in singlicate; n = 1
NEK5 = details: concentration: 1 μM, replicates: in singlicate; n = 1
NEK6 = details: concentration: 1 μM, replicates: in singlicate; n = 1
NEK7 = details: concentration: 1 μM, replicates: in singlicate; n = 1
NEK9 = details: concentration: 1 μM, replicates: in singlicate; n = 1
NIK = system: T1, NIK; details: concentration: 1 μM, replicates: in singlicate; n = 1
T1 construct: gene MAP3K14

NIM1 = system: T2, NIM1; details: concentration: 1 μM, replicates: in singlicate; n = 1
T2 construct: gene MGC42105

NLK = details: concentration: 1 μM, replicates: in singlicate; n = 1
OSR1 = system: T3, OSR1; details: concentration: 1 μM, replicates: in singlicate; n = 1
T3 construct: gene OXSR1

PAK1 = details: concentration: 1 μM, replicates: in singlicate; n = 1
PAK2 = details: concentration: 1 μM, replicates: in singlicate; n = 1
PAK3 = details: concentration: 1 μM, replicates: in singlicate; n = 1
PAK4 = details: n = 1
PAK6 = details: n = 1
PAK7 = details: concentration: 1 μM, replicates: in singlicate; n = 1
PCTK1 = system: T4, PCTK1; details: concentration: 1 μM, replicates: in singlicate; n = 1
T4 construct: gene CDK16

[1] = concentration: 1 μM, replicates: in singlicate
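Note: KINOMEscan kinase panel screen.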

O=C(Nc1cccc(Oc2ccc3nc(NC(=O)C4CC4)cn3n2)c1)c1ccccc1C(F)(F)F
%Inh (NEK11): 0%
%Inh (NEK1): 9%
%Inh (NEK2): 12%
%Inh (NEK3): 26%
%Inh (NEK4): 0%
%Inh (NEK5): 9%
%Inh (NEK6): 0%
%Inh (NEK7): 0%
%Inh (NEK9): 0%
%Inh (NIK): 0%
%Inh (NIM1): 0%
%Inh (NLK): 37%
%Inh (OSR1): 0%
%Inh (PAK1): 8%
%Inh (PAK2): 6%
%Inh (PAK3): 4%
%Inh (PAK4; [1]): 0%
%Inh (PAK6; [1]): 9%
%Inh (PAK7): 0%
%Inh (PCTK1): 0%

COc1ccc(-c2coc3ccc(-c4nnc(SCc5ccc(OC)c(C(F)(F)F)c5)o4)cc23)cc1
%Inh (NEK11): 0%
%Inh (NEK1): 0%
%Inh (NEK2): 8%
%Inh (NEK3): 0%
%Inh (NEK4): 2%
%Inh (NEK5): 0%
%Inh (NEK6): 13%
%Inh (NEK7): 0%
%Inh (NEK9): 0%
%Inh (NIK): 1%
%Inh (NIM1): 0%
%Inh (NLK): 10%
%Inh (OSR1): 3%
%Inh (PAK1): 0%
%Inh (PAK2): 3%
%Inh (PAK3): 22%
%Inh (PAK4; [1]): 1%
%Inh (PAK6; [1]): 17%
%Inh (PAK7): 3%
%Inh (PCTK1): 0%

COc1ccc(Nc2nccc(N3CCC(NC(=O)Nc4cccc(OC)c4)C3)n2)cc1 (stereo not shown) [GSK1379742]
%Inh (NEK11): 0%
%Inh (NEK1): 0%
%Inh (NEK2): 17%
%Inh (NEK3): 0%
%Inh (NEK4): 0%
%Inh (NEK5): 3%
%Inh (NEK6): 0%
%Inh (NEK7): 0%
%Inh (NEK9): 2%
%Inh (NIK): 7%
%Inh (NIM1): 22%
%Inh (NLK): 0%
%Inh (OSR1): 0%
%Inh (PAK1): 44%
%Inh (PAK2): 27%
%Inh (PAK3): 0%
%Inh (PAK4; [1]): 0%
%Inh (PAK6; [1]): 0%
%Inh (PAK7): 0%
%Inh (PCTK1): 4%

COc1cccc(C2=C(Nc3ccc(Cl)c(C(=O)O)c3)C(=O)NC2=O)c1 [SB-390769]
%Inh (NEK11): 27%
%Inh (NEK1): 0%
%Inh (NEK2): 0%
%Inh (NEK3): 7%
%Inh (NEK4): 38%
%Inh (NEK5): 3%
%Inh (NEK6): 0%
%Inh (NEK7): 0%
%Inh (NEK9): 0%
%Inh (NIK): 21%
%Inh (NIM1): 100%
%Inh (NLK): 22%
%Inh (OSR1): 100%
%Inh (PAK1): 30%
%Inh (PAK2): 28%
%Inh (PAK3): 0%
%Inh (PAK4; [1]): 0%
%Inh (PAK6; [1]): 6%
%Inh (PAK7): 1%
%Inh (PCTK1): 0%

CN(C)Cc1ccc(-c2ccc3c(Nc4ccc(Oc5ccccn5)cc4)ccnc3c2)o1 [GW567148]
%Inh (NEK11): 8%
%Inh (NEK1): 0%
%Inh (NEK2): 0%
%Inh (NEK3): 0%
%Inh (NEK4): 21%
%Inh (NEK5): 0%
%Inh (NEK6): 0%
%Inh (NEK7): 0%
%Inh (NEK9): 0%
%Inh (NIK): 12%
%Inh (NIM1): 23%
%Inh (NLK): 0%
%Inh (OSR1): 15%
%Inh (PAK1): 0%
%Inh (PAK2): 0%
%Inh (PAK3): 22%
%Inh (PAK4; [1]): 0%
%Inh (PAK6; [1]): 0%
%Inh (PAK7): 0%
%Inh (PCTK1): 3%

O=C(Nc1cccc(-c2nn3ncccc3c2-c2ccnc(Nc3ccccc3)n2)c1)c1c(F)cccc1F [GSK198271]
%Inh (NEK11): 0%
%Inh (NEK1): 3%
%Inh (NEK2): 21%
%Inh (NEK3): 11%
%Inh (NEK4): 4%
%Inh (NEK5): 0%
%Inh (NEK6): 0%
%Inh (NEK7): 0%
%Inh (NEK9): 8%
%Inh (NIK): 0%
%Inh (NIM1): 4%
%Inh (NLK): 95.1%
%Inh (OSR1): 16%
%Inh (PAK1): 24%
%Inh (PAK2): 16%
%Inh (PAK3): 31%
%Inh (PAK4; [1]): 0%
%Inh (PAK6; [1]): 1%
%Inh (PAK7): 0%
%Inh (PCTK1): 10%

COc1cc(Nc2nccc(N3CCC(NC(=O)c4cc5ccccc5s4)C3)n2)cc(OC)c1OC (stereo not shown) [GSK1379760]
%Inh (NEK11): 0%
%Inh (NEK1): 35%
%Inh (NEK2): 26%
%Inh (NEK3): 11%
%Inh (NEK4): 13%
%Inh (NEK5): 99.5%
%Inh (NEK6): 27%
%Inh (NEK7): 37%
%Inh (NEK9): 31%
%Inh (NIK): 4%
%Inh (NIM1): 6%
%Inh (NLK): 0%
%Inh (OSR1): 2%
%Inh (PAK1): 4%
%Inh (PAK2): 2%
%Inh (PAK3): 9%
%Inh (PAK4; [1]): 0%
%Inh (PAK6; [1]): 0%
%Inh (PAK7): 0%
%Inh (PCTK1): 0%

CCn1c(-c2nonc2N)nc2c(C#CC(C)(C)O)ncc(OCCCCN)c21.O=C(O)C(F)(F)F.O=C(O)C(F)(F)F [GSK507274]
%Inh (NEK11): 50%
%Inh (NEK1): 0%
%Inh (NEK2): 34%
%Inh (NEK3): 5%
%Inh (NEK4): 34%
%Inh (NEK5): 11%
%Inh (NEK6): 1%
%Inh (NEK7): 0%
%Inh (NEK9): 0%
%Inh (NIK): 68%
%Inh (NIM1): 29%
%Inh (NLK): 0%
%Inh (OSR1): 40%
%Inh (PAK1): 81%
%Inh (PAK2): 88%
%Inh (PAK3): 49%
%Inh (PAK4; 1 µM): 98.1%
%Inh (PAK6; 1 µM): 89%
%Inh (PAK7): 99%
%Inh (PCTK1): 8%
